Laboratory results from paper PMC4552634, “A New Set of Chemical Starting Points with Plasmodium falciparum Transmission-Blocking Potential for Antimalarial Drug Discovery” (PLoS ONE, 2015).
About 3,200 (25%) of roughly 13,000 compounds showed an effect of 50% or more. This is one part of the list.

tested on: P. falciparum stage V gametocytes; set-up: BacTiter-Glo ATP luminescence viability of purified stage V gametocytes in 384-well plates, per cent inhibition versus DMSO; settings: 48 h, 5 µM; inhibitor

Row | SMILES | % Inhibition
1 | CC(C)c1cn2c3c(cc(C(=O)N[C@@H](Cc4ccccc4)[C@H](O)CNC4CCOCC4)cc13)N(C)S(=O)(=O)CC2 [TCMDC-135535] | 2.441%
2 | CN(C)Cc1cccc(-c2cnc(N)c(-c3nc4ccc(S(C)(=O)=O)cc4[nH]3)c2)c1 [TCMDC-133721] | 43.08%
3 | Nc1ccnc(N2CCC(CCOc3ccnc4cc(Cl)ccc34)CC2)c1 [TCMDC-141365] | -42.39%
4 | COc1ccccc1C(=O)Nc1ccc(Nc2nc(C)cc(N(C)C)n2)cc1 [TCMDC-124728] | -11.89%
5 | FC(F)(F)c1ccc2[nH]c(-c3ccc(-c4ccc(CN5CCN(c6cnccn6)CC5)cc4)cc3)nc2c1.O=C(O)C(F)(F)F [TCMDC-132678] | -10.34%
6 | COc1ccc2c(CCNc3nc(SC)ncc3C(=O)NCCc3ccc(F)cc3)c[nH]c2c1 [TCMDC-136796] | 55%
7 | O=C(Nc1ccc(-c2cccc(-c3nc4ccc(F)cc4[nH]3)c2)cc1)Nc1ccc(F)c(F)c1F [TCMDC-133235] | -6.689%
8 | Cc1cccc2[nH]c(-c3cccc(-c4cccc(NC(=O)c5cnc[nH]5)c4)c3)nc12 [TCMDC-136936] | -12.17%
9 | O=C(Nc1ccc(C(=O)OCC(c2ccccc2)c2ccccc2)cc1)N[C@@H](Cc1ccc(O)cc1)C(=O)NC1CCN(Cc2ccc(O)cc2)C1 (stereo partly drawn) [TCMDC-135362] | 9.298%
10 | COc1ccc(-c2csc3ncnc(Cl)c23)cc1OC [TCMDC-125316] | 38.88%
11 | CN1CCN(c2ccc3nc(-c4ccc5nc(-c6ccc(O)cc6)[nH]c5c4)[nH]c3c2)CC1 [TCMDC-125507] | 11.14%
12 | COc1cccc2c(N/N=C/c3ccccc3[N+](=O)[O-])cc(C)nc12 [TCMDC-142043] | 74.75%
13 | COc1ccccc1C1CCN(C2CCC(NC(=O)/C=C/c3ccc(C(F)(F)F)cc3F)CC2)CC1 (stereo not drawn) [TCMDC-133486] | -41.82%
14 | COc1ccc(-c2ccc(NC(=O)c3cccc(Cl)c3)cc2)cc1CN(C)CCO [TCMDC-132527] | 86.37%
15 | c1ccc(Nc2nc(-c3ccccn3)cs2)nc1 [TCMDC-124275] | 108.4%
16 | COc1cc(C(F)(F)F)cc2[nH]c(CNCCCNc3nc4ccccc4[nH]3)cc12 [TCMDC-140013] | 19.83%
17 | CC(=O)Oc1c(C2CCN(CCCCNC(=O)c3ccc(NC(=O)c4ccc(Cl)cc4)cc3)CC2)ccc2c1CCCC2 [TCMDC-138649] | 92.78%
18 | COc1ccc2nccc([C@@H](O)CN3CCC(NCc4nc5c(OCc6ccccc6)cccc5[nH]4)CC3)c2c1 [TCMDC-141083] | 34.25%
19 | O=C(NCc1cccc(C(F)(F)F)c1)C(c1cc2ccccc2o1)N1CCN(C(c2ccccc2)c2ccccc2)CC1 (stereo not drawn) [TCMDC-141008] | 8.041%
20 | CCCNCc1ccc(-c2ccc(CN(CCOC)C(=O)CCc3ccc(OC)cc3)cc2)nc1 [TCMDC-141539] | 54.14%
21 | O=C(Nc1ccc(Cl)cc1F)N[C@H]1CCN(CCCCCNC(=O)C2CC2c2ccc(Cl)c(Cl)c2)C1 (stereo partly drawn) [TCMDC-136269] | 0.8246%
22 | Cc1ccc2ncc(Cl)c(CCN3CCC(NCc4ccc5c(n4)NC(=O)CS5)CC3)c2n1 [TCMDC-141963] | 7.636%
23 | CCCCc1cc(NCC)nc(Nc2cccc(OC)c2)n1 [TCMDC-133993] | 0.878%

Row | SMILES | % Inhibition
24 | COC(=O)c1ccc(CC(C)NCC(O)c2cccc(C(F)(F)F)c2)c(OC)c1 (stereo not drawn) [TCMDC-131469] | 14.6%
25 | CC(CN(C)C)C(=O)Nc1cccc(-c2ccc(-c3nc4ccccc4[nH]3)cc2)c1 (stereo not drawn) [TCMDC-137107] | -47.86%
26 | Oc1ccc2nc(Nc3ccccc3)nc(NCCc3ccccc3)c2c1 [TCMDC-138404] | 68.97%
27 | CN1CCC(c2c[nH]c3ccc(NC(=O)Nc4ccc(-c5ccncc5)cc4Cl)cc23)CC1 [TCMDC-139180] | -1.977%
28 | CC1CN(c2ccc3occ(C(=O)Nc4ccc(-c5ccncc5)c(Cl)c4)c3c2)CC(C)N1C (stereo not drawn) [TCMDC-141360] | 38.63%
29 | COc1ccc(CCNC(=O)c2cc(C)ccc2O)cc1-c1ccc(C(C)(C)C)cc1 [TCMDC-136184] | 6.315%
30 | Oc1ccc(CCNc2nc(N/N=C/C=C/c3ccc(Cl)cc3)nc(N3CCNCC3)n2)cc1 [TCMDC-138545] | -5.801%
31 | O=C(Nc1ccc2c(c1)CCN2C1CCN(Cc2cccc(C(F)(F)F)c2)C1)c1ccco1 (stereo not drawn) [TCMDC-135065] | -42.49%
32 | COc1ccc(CCNc2nc(N)c3cc(OC)c(OC)cc3n2)cc1.Cl [TCMDC-131888] | 1.23%
33 | O=C(NCc1ccccc1)NC1CCN(c2ccnc3cc(Cl)ccc23)C1 (stereo not drawn) [TCMDC-133402] | -15.46%
34 | CCc1cc(=O)[nH]c(-n2nc(C)cc2NC(=O)CC(c2ccccc2)c2ccccc2)n1 [TCMDC-124942] | 38.89%
35 | COc1ccc2nccc([C@@H](O)CN3CCC(NC(=O)/C=C/c4ccnc5ccccc45)CC3)c2c1 [TCMDC-141103] | 15.04%
36 | CCCCCCCCOc1c(OCC)cc(Cc2cnc(N)nc2N)cc1OCC [TCMDC-137175] | -7.172%
37 | COc1ccc(CNC2CCN(C)CC2)cc1-c1ccc(S(=O)(=O)NCCc2ccccn2)cc1 [TCMDC-132246] | 50.8%
38 | CCOCCCNc1ncc(-c2ccsc2)c(-c2nc(C)cs2)n1 [TCMDC-124842] | 18.59%
39 | O=S(=O)(c1cccc(C(F)(F)F)c1)N1CCC(CO)(Cc2cccc(C(F)(F)F)c2)CC1 [TCMDC-124606] | 41.83%
40 | Cc1cc2nc(-c3ccc(C(=O)NCc4cccc(F)c4)cc3)[nH]c2cc1C [TCMDC-140432] | -28.29%
41 | COc1cc(Cc2cnc(N)nc2N)cc(OCC(C)(C)C(=O)O)c1OC [TCMDC-137887] | -9.297%
42 | CC(=O)N[C@H](C(=O)Nc1ccc(-c2ccc(-c3nc4cc(C(F)(F)F)ccc4[nH]3)s2)cc1)C(C)C [TCMDC-136852] | -48.64%
43 | COc1ccccc1CNC(=O)CCn1c(=O)[nH]c2ccsc2c1=O [TCMDC-123587] | 30.03%
44 | COc1ccc(-c2cc(C(=O)Nc3ccc(CCCN(C)Cc4ccc(OC)c(OC)c4)cc3)c3ccccc3n2)cc1 [TCMDC-131848] | 47.44%
45 | COc1cc(NC(=O)c2cccc([N+](=O)[O-])c2)cc(S(=O)(=O)c2ccc(Cl)cc2)c1 [TCMDC-124901] | 21.63%
46 | Cc1ccc(-c2nnc(-c3ccc(C(=O)NC4CCN(Cc5ccc(C#N)cc5)CC4)cc3)o2)cc1Br [TCMDC-136130] | -28.74%

Row | SMILES | % Inhibition
47 | Cc1cc(N[C@@H](CC(C)C)C(=O)Nc2ccccc2)nc(NCCc2ccccc2)n1 [TCMDC-134780] | 99.12%
48 | CCCCn1c(Sc2ccc(C#N)c([N+](=O)[O-])c2)nnc1-c1cccc(Cl)c1 [TCMDC-135579] | 86.95%
49 | COc1ccc(Cn2c(Nc3cccc(C(F)(F)F)c3)nc3ccc(C(=O)NCCN4CCCC4)cc32)cc1Cl [TCMDC-138531] | -30.77%
50 | Cc1cccn2c(=O)c3cc(C(=O)NC(C)c4ccccc4)c(=N)n(CCN4CCOCC4)c3nc12 (stereo not drawn) [TCMDC-125137] | 27.67%
51 | CN(C)CCC1CCN(CCS(=O)(=O)c2cccc(Nc3ncc(-c4cccc(F)c4)cn3)c2)CC1 [TCMDC-134374] | 1.071%
52 | Cc1cccc2[nH]c(-c3ccc(-c4cccc(NC(=O)Nc5ccc6c(c5)OCO6)c4)cc3)nc12 [TCMDC-133166] | -1.928%
53 | NS(=O)(=O)CCc1cccc(Nc2nccc(-c3c(-c4cccc(NC(=O)c5c(F)cccc5F)c4)nn4ccccc34)n2)c1 [TCMDC-135791] | -73.1%
54 | COc1ccc(CN2CCC(NCc3ccc(C(F)(F)F)cc3)CC2)cc1 [TCMDC-141653] | 11.64%
55 | Cn1nc(-c2ccc(S(=O)(=O)N3CCC(CCN4CCC(c5c[nH]c6ccccc56)CC4)CC3)s2)cc1C(F)(F)F [TCMDC-140168] | 106.2%
56 | c1ccc2cc3c(NCCN4CCOCC4)ccnc3cc2c1 [TCMDC-125814] | -3.95%
57 | NC1=NC(Cc2ccccc2)(c2ccncc2)C(=O)N1CCCc1ccccc1 (stereo not drawn) [TCMDC-136557] | 2.084%
58 | Cc1ccc2nc(NC#N)[nH]c2c1 [TCMDC-131394] | 6.156%
59 | COc1cc(CCN(C)Cc2ccc(OC)c(OC)c2)ccc1NC(=O)c1cccc2c(=O)c3cccc(F)c3[nH]c12 [TCMDC-131854] | 37.94%
60 | N=C(N)c1ccc(Oc2ccc(C(=N)N)cc2)cc1 [TCMDC-124287] | 24.59%
61 | O=C(Nc1cccc(-c2cccc(-c3nc4ccccc4[nH]3)c2)c1)c1ccncc1 [TCMDC-136955] | 6.238%
62 | CN(C)CCOc1ccc(-c2cc(-c3ccc(Cl)c(O)c3)c(-c3ccnc(N)n3)o2)cc1 [TCMDC-141332] | 28.72%
63 | COc1ccc2nccc([C@@H](O)CN3CCC(NCc4cc5oc(=O)[nH]c5cc4F)CC3)c2c1 [TCMDC-141140] | 3.08%
64 | CCCCN(C(=O)c1ccccc1C)c1nnc(-c2ccccc2C)s1 [TCMDC-124385] | 52.67%
65 | COc1ccc(Cl)cc1N1CCN(CCCNC(=O)c2ccc(-c3nc4cc(Cl)c(C)cc4[nH]3)c(F)c2)CC1 [TCMDC-140030] | -22.25%
66 | NC(N)=Nc1nc(-c2ccc(N=C(N)N3CCC[C@H]3CN3CCCC3)cc2)cs1 [TCMDC-139612] | 25.87%
67 | O=C(NCCCCN1CCC(c2ccc3c(c2OCCO)CCCC3)CC1)c1ccc2oc(-c3ccc(C(F)(F)F)cc3)cc2c1 [TCMDC-138771] | 113.6%
68 | COc1ccccc1CCNc1nccc(N[C@@H](Cc2ccccc2)C(=O)NCc2cccs2)n1 [TCMDC-134745] | 80.93%
69 | COc1ccc(CNC(=O)C2Cc3ccccc3CN2Cc2ccc3ccccc3c2)cc1 (stereo not drawn) [TCMDC-141565] | -15.29%
